Laboratory results taken from the supplement of paper PMC10849652.
About 7,900 targets were measured; listed, in parts, are those with a hit and a random draw of the rest. About 0.6% of all pairs of compound and target were hits. A number with no mark means an inactive call.

What was measured:
Assay in all cases: log2 fold change, soluble protein after heating vs DMSO (PISA); higher = thermal stabilisation; K562 cells, 10 uM, 30 min; active = over 0.2 and 3.5 SD of the protein, either way, in both replicates (recomputed)
[1] = compound: NC(=O)Nc1cc(-c2cccc(F)c2)sc1C(=O)N[C@H]1CCCNC1
In short: (§1)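 Thermal stability values are relative to control samples and come from duplicates. They are expressed as log2 fold changes. For measurement, K562 cells (2×10^6 cells/mL) received 10 μM compound for 30 min, and aliquots were heated for 3 min over 48°C-58°C, pooled, and extracted at 4°C in PBS with 0.5% NP-40. Soluble protein, the supernatant after 21,000xg for 90 min, was quantified by TMTpro 16plex LC-MS/MS with equalised channel sums.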

[2] = compound: NC(=O)c1cnc(N[C@@H]2CCCC[C@@H]2N)nc1Nc1cccc(-n2nccn2)c1
In short: as §1

[3] = compound: NC1(c2ccc(-c3nc4ccn5c(=O)[nH]nc5c4cc3-c3ccccc3)cc2)CCC1
In short: as §1

[4] = compound: NCC(=O)Nc1ccc(-n2nc(C(F)(F)F)cc2-c2ccc3c(ccc4ccccc43)c2)cc1
In short: as §1

entinostat = compound: Nc1ccccc1NC(=O)c1ccc(CNC(=O)OCc2cccnc2)cc1 [entinostat]
In short: as §1

vorinostat = compound: O=C(CCCCCCC(=O)Nc1ccccc1)NO [vorinostat]
In short: as §1

citarinostat = compound: O=C(CCCCCCNC(=O)c1cnc(N(c2ccccc2)c2ccccc2Cl)nc1)NO [citarinostat]
In short: as §1

silmitasertib = compound: O=C(O)c1ccc2c(c1)nc(Nc1cccc(Cl)c1)c1ccncc12 [silmitasertib]
In short: as §1

[5] = compound: O=C1NC(=O)C(c2cnc3ccccn23)=C1c1cn2c3c(cc(F)cc13)CN(C(=O)N1CCCCC1)CC2
In short: as §1

[6] = compound: c1cc(OCCN2CCCCC2)cc(-c2n[nH]c3ccc(-c4nnc[nH]4)cc23)c1
In short: as §1

entospletinib = compound: c1cn2cc(-c3ccc4cn[nH]c4c3)nc(Nc3ccc(N4CCOCC4)cc3)c2n1 [entospletinib]
In short: as §1

UniProt P17707, sequence (P17707 whole entry, looked up): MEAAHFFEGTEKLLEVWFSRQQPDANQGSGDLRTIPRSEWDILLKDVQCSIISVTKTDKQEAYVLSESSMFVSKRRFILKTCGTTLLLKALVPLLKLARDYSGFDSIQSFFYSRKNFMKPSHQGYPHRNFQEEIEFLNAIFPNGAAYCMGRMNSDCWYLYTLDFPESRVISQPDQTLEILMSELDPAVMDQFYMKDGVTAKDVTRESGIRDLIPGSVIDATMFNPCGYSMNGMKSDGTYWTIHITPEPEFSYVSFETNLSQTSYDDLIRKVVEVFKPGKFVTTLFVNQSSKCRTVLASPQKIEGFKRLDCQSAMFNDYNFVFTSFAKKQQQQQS
UniProt Q9NX38, sequence (Q9NX38 whole entry, looked up): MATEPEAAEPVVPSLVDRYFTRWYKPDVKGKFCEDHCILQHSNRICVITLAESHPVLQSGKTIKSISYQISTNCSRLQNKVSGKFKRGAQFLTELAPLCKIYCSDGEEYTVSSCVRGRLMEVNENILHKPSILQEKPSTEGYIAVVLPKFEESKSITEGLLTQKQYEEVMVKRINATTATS
UniProt Q13895, sequence (Q13895 whole entry, looked up): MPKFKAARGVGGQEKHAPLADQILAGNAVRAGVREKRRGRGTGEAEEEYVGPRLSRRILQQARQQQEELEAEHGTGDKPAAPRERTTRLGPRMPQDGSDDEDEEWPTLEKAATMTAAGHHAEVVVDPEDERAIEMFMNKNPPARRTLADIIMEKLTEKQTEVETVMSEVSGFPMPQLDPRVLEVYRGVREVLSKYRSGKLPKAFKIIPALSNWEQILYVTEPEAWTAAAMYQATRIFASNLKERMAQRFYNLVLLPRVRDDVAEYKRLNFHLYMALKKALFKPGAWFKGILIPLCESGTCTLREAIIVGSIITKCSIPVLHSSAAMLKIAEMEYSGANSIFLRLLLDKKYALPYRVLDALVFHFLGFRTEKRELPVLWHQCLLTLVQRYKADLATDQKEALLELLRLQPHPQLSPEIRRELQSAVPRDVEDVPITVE
UniProt P55263, sequence (P55263 whole entry, looked up): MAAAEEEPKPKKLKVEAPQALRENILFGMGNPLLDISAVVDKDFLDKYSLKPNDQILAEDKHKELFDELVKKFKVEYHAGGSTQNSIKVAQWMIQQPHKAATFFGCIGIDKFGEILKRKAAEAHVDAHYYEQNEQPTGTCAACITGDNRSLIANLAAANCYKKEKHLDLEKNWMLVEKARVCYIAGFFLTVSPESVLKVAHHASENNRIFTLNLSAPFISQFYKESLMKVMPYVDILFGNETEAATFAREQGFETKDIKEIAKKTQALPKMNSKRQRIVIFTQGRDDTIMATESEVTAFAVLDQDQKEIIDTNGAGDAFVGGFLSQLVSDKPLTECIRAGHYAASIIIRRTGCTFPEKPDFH
UniProt Q7Z3C6, sequence (Q7Z3C6 whole entry, looked up): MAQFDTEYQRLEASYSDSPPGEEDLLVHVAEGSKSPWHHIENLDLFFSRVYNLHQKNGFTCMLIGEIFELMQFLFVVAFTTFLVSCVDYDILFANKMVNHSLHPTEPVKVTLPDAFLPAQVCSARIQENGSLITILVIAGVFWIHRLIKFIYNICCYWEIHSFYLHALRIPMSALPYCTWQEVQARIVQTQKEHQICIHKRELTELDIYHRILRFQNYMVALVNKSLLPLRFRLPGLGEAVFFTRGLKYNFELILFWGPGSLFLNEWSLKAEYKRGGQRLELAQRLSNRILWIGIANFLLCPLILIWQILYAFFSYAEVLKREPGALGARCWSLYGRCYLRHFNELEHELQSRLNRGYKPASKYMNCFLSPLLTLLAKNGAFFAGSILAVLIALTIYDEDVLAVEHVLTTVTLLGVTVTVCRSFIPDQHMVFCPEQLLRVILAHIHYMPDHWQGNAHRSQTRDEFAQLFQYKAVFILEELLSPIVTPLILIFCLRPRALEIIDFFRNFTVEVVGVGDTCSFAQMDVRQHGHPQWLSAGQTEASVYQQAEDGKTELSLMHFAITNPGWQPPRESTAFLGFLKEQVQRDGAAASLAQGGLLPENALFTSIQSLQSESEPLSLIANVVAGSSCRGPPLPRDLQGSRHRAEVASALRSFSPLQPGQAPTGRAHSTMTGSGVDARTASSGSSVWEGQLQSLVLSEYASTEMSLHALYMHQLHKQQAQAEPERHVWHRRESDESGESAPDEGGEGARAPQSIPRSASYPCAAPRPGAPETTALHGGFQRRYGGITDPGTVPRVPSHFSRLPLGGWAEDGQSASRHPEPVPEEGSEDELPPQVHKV
UniProt Q92560, sequence (Q92560 whole entry, looked up): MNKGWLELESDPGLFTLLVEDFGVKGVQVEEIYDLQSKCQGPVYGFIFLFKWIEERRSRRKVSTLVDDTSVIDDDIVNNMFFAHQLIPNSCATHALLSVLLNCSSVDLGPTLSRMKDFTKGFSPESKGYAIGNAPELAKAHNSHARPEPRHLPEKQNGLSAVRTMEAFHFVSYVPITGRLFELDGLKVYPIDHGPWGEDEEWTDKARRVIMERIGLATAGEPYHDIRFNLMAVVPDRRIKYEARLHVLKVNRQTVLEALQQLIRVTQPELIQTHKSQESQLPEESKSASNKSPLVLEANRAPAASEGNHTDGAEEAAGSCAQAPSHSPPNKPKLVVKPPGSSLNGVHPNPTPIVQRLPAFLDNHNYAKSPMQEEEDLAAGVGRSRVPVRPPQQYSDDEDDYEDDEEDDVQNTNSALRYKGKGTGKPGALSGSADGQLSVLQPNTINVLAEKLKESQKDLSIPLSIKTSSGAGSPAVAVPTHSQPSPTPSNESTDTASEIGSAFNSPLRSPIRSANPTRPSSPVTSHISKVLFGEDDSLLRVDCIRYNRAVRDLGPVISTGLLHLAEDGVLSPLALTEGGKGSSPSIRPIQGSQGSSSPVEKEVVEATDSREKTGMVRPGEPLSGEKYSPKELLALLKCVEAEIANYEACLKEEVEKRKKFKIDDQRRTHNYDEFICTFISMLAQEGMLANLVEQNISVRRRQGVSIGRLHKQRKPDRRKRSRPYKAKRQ
UniProt Q5JTZ9, sequence (Q5JTZ9 whole entry, looked up): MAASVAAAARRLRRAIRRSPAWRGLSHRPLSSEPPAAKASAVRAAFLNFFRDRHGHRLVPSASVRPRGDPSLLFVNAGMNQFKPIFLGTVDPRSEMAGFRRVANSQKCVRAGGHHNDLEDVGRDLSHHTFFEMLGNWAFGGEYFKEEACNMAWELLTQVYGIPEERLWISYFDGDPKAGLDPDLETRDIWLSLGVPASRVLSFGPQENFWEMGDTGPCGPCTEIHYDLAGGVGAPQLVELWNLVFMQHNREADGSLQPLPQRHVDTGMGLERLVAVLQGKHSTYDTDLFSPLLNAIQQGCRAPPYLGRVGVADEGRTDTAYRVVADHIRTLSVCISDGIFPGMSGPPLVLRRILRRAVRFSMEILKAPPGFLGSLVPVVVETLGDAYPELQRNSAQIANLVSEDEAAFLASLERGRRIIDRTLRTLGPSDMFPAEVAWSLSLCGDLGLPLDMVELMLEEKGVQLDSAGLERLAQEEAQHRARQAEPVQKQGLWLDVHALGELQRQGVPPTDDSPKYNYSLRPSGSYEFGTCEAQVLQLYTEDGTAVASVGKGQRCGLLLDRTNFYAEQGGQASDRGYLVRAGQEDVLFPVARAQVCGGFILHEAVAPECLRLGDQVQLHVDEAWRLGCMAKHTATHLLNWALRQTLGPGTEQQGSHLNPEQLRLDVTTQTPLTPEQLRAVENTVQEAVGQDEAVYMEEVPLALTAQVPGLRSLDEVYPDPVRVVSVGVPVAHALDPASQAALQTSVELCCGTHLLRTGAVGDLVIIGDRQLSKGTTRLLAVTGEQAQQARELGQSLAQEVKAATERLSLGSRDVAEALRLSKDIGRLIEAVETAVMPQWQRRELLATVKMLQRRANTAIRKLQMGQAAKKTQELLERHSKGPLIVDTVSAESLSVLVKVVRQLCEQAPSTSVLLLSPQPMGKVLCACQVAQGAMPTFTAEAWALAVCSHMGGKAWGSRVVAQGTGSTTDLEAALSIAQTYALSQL
UniProt Q9ULC5, sequence (Q9ULC5 whole entry, looked up): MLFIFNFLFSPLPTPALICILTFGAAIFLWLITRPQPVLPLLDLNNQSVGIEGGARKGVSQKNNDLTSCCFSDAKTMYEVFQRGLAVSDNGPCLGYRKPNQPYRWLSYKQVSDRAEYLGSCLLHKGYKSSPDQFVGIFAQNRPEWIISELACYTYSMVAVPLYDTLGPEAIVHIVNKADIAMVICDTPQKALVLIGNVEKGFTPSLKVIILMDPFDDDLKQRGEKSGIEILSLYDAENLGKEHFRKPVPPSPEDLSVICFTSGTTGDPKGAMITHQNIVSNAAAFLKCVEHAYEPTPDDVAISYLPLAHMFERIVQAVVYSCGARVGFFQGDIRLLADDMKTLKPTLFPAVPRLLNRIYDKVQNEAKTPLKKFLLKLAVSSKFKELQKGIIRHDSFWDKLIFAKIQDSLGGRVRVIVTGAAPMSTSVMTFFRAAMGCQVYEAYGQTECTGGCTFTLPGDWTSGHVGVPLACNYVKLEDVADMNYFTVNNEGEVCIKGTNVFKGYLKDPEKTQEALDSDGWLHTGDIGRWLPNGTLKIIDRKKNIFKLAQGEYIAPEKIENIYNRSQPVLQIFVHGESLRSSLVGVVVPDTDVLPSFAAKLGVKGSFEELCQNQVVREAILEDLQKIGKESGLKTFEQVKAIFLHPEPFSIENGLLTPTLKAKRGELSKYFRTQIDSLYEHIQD
UniProt P24666, sequence (P24666 whole entry, looked up): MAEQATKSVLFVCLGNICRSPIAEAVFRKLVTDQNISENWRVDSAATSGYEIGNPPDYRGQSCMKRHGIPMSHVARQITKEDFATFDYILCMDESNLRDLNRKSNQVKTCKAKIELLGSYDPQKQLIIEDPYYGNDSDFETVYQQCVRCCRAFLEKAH
UniProt Q9BTT0, sequence (Q9BTT0 whole entry, looked up): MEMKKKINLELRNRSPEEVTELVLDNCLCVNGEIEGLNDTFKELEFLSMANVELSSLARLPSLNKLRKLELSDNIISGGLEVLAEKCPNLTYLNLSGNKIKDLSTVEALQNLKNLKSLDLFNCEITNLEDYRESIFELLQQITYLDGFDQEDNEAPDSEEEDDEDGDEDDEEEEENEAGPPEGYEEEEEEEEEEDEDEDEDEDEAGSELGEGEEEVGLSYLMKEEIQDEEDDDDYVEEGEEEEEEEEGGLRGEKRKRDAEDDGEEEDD

Row | Target | log2 fold change [1] | log2 fold change [2] | log2 fold change [3] | log2 fold change [4] | log2 fold change (entinostat) | log2 fold change (vorinostat) | log2 fold change (citarinostat) | log2 fold change (silmitasertib) | log2 fold change [5] | log2 fold change [6] | log2 fold change (entospletinib)
1 | ALDH2 (UniProt P05091) | 0.012 | -0.039 | -0.046 | -0.016 | -0.007 | 0.216 (active) | 0.043 | -0.038 | -0.001 | -0.023 | -0.025
2 | ARAF (UniProt P10398) | -0.059 | 0.196 | -0.119 | 0.011 | 0.062 | 0.055 | 0.098 | 0.048 | 0.017 | -0.096 | -0.003
3 | ACP1 isoform 2 (UniProt P24666) | 0.048 | -0.018 | -0.086 | -0.041 | 0.041 | 0.159 | 0.005 | -0.005 | -0.149 | -0.044 | 0.052
4 | ABITRAM (UniProt Q9NX38) | -0.018 | -0.12 | -0.194 | 0.008 | 0.008 | -0.089 | 0.046 | 0.094 | -0.015 | -0.006 | -0.052
5 | ADK (UniProt P55263) | -0.071 | 0.07 | 0.12 | -0.04 | -0.087 | -0.044 | -0.02 | 0.011 | 0.232 | 0.158 | 0.082
6 | ARPP19 (UniProt P56211) | -0.049 | -0.075 | -0.019 | 0.046 | 0.027 | -0.038 | 0.1 | 0 | 0.026 | -0.051 | -0.06
7 | ACSL1 (UniProt P33121) | -0.058 | -0.015 | -0.091 | -0.003 | -0.034 | 0.004 | 0.071 | 0.029 | -0.038 | -0.022 | -0.006
8 | AMD1 (UniProt P17707) | 0.043 | -0.091 | -0.074 | -0.149 | -0.038 | -0.093 | 0.007 | 0.004 | -0.007 | -0.08 | 0.045
9 | BAP1 (UniProt Q92560) | -0.073 | 0.085 | 0.073 | 0.012 | -0.054 | 0.13 | 0.058 | 0.04 | 0.076 | -0.142 | -0.062
10 | ATIC (UniProt P31939) | -0.023 | 0.001 | 0.03 | -0.009 | -0.019 | -0.026 | 0.01 | -0.059 | -0.066 | 0.013 | 0.045
11 | AGRN (UniProt O00468) | 0.016 | 0.053 | 0.033 | 0.02 | 0.035 | -0.126 | 0.01 | -0.073 | 0.087 | -0.238 | 0.018
12 | ANP32E (UniProt Q9BTT0) | 0.029 | -0.043 | 0.014 | 0.063 | 0.016 | 0.01 | 0.116 | 0.083 | -0.233 | -0.036 | 0
13 | ANAPC2 (UniProt Q9UJX6) | 0.079 | -0.025 | -0.063 | -0.023 | 0.02 | 0.074 | 0.124 | 0.087 | 0.027 | -0.049 | -0.001
14 | ACP2 (UniProt P11117) | -0.014 | 0.002 | -0.124 | 0.018 | -0.01 | -0.003 | 0.05 | 0.069 | -0.052 | -0.102 | -0.004
15 | AARS2 (UniProt Q5JTZ9) | -0.029 | -0.018 | -0.212 | -0.086 | 0.045 | 0.015 | 0.037 | -0.051 | -0.026 | 0.06 | -0.082
16 | ATP6AP1 (UniProt Q15904) | -0.033 | -0.208 | -0.149 | -0.04 | 0.025 | 0.063 | 0.035 | 0.043 | -0.005 | -0.087 | -0.012
17 | ATP11A (UniProt P98196) | -0.034 | 0.065 | -0.001 | -0.054 | -0.025 | -0.08 | -0.154 | 0.065 | -0.024 | -0.32 (active) | 0.158
18 | BTBD6 (UniProt Q96KE9) | 0.054 | 0.102 | 0.469 | 0.199 | -0.039 | 0.081 | 0.273 | -0.352 | -0.011 | 0.118 | 0.056
19 | ACADVL isoform 3 (UniProt P49748) | -0.025 | -0.036 | -0.021 | -0.032 | 0 | -0.019 | 0.043 | -0.015 | -0.014 | -0.028 | 0.002
20 | ATP1A1 (UniProt P05023) | -0.055 | 0.093 | 0.116 | 0.07 | -0.04 | 0.03 | -0.003 | -0.062 | -0.077 | 0.003 | 0.002
21 | BLVRB (UniProt P30043) | 0.069 | 0.006 | -0.116 | 0.018 | 0.058 | 0 | 0.058 | 0.01 | 0.021 | -0.035 | 0.069
22 | APLP2 (UniProt Q06481) | -0.13 | -0.021 | 0.036 | 0.054 | -0.063 | -0.035 | 0.02 | 0 | 0.074 | 0.046 | -0.009
23 | ATG9A (UniProt Q7Z3C6) | 0.019 | 0 | -0.262 | 0.038 | 0.008 | 0.061 | 0.059 | -0.023 | 0.019 | -0.013 | -0.025
24 | ACAP2 (UniProt Q15057) | -0.016 | -0.075 | 0.026 | -0.035 | 0.005 | 0 | 0.029 | -0.007 | -0.078 | 0.045 | -0.073
25 | ASH2L (UniProt Q9UBL3) | -0.025 | -0.075 | 0.002 | -0.074 | 0.025 | 0.013 | 0.044 | 0.08 | -0.064 | -0.05 | -0.02
26 | ACSL5 isoform 3 (UniProt Q9ULC5) | -0.007 | -0.066 | -0.042 | -0.184 | 0.081 | 0.005 | -0.035 | 0.002 | -0.103 | -0.052 | -0.021
27 | BYSL (UniProt Q13895) | -0.012 | 0.053 | -0.052 | 0.062 | 0.046 | 0.058 | -0.007 | 0.085 | 0.068 | 0.001 | -0.065
